Where “and” joins values, the source holds several entries; their conditions need not be identical. Identical values can stand only once.

The assay in a line: sensitizers of A549 cells to miR-34 induction, primary screen, imaging, A549 dox-inducible miR-34, nuclei and caspase counts (AID 1347080). Further: test concentration not given here. The settings on record: A549 miR-34 inducible, Hoechst nuclei count, 48 h; measured here: total cells without miR-34 induction.
As to `NC(=O)c1ncn(C2O[C@H](CO)[C@@H](O)[C@H]2O)c1N` (stereo partly drawn), the cell count was found to be 9660. In the case of `CO/N=C(/C(=O)N[C@@H]1C(=O)N2C(C(=O)OCSC(=O)c3ccco3)=CCS[C@H]12)c1csc(N)n1`, the cell count was found to be 9350. Take `CC(=O)[C@@]12O[C@](C)(c3ccccc3)O[C@@H]1CC1C3CCC4=CC(=O)CC[C@]4(C)C3CC[C@@]12C` (stereo partly drawn): the cell count is 5940. `CC(=O)c1ccc2c(c1)Sc1ccccc1N2CCCN1CCN(CCO)CC1`: the cell count worked out at 9300.

Turning to `CO/N=C(/C(=O)NC1C(=O)N2C(C(=O)O)=C(CSc3nnnn3C)CSC12)c1csc(N)n1` (stereo not drawn), the cell count was 9680. With `O=c1[nH]c(=O)n([C@H]2C[C@H](O)C(CO)O2)cc1I` (stereo partly drawn), the cell count was 7880. For `CC(=O)OC1CC2CCC1(C)C2(C)C` (stereo not drawn) the value was 9520.

As to `C[C@@H]1CC2C3CCC4=CC(=O)C=C[C@]4(C)[C@@]3(F)[C@@H](O)C[C@]2(C)[C@H]1C(=O)CO` (stereo partly drawn), the cell count is 7160 and 6670.
